CHT block = inhibitors of human choline transporter CHT; High affinity choline transporter 1 (Homo sapiens), Q9GZV3; CHT-expressing cells, membrane potential dye, choline response; stronger effect = lower value; actives 0.86% (n = 310,000); B-score at 10 µM; AID 488975, 2010;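 active = B-score over 3 SD under the library average, and starting fluorescence ratio not unusually high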;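 also: choline stimulus applied at its EC90 after an EC20 pre-addition; B-score computed on integrated fluorescence ratio after choline addition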
MEKK3 PB1 HTS = modulators of MEKK3-MEK5 PB1 binding, primary screen, biochemical, wildtype MEKK3, multiplex bead flow cytometry, Alexa488-MEK5. binding response (% of control), % at 10 µM. bead-based flow cytometry, Alexa488-MEK5 binding to MEKK3; actives lie on both sides; 0 = blocked by unlabeled MEK5, 100 = vehicle. AID 1529, 2009. actives 1.4% (n = 290,000). Mitogen-activated protein kinase kinase kinase 3 (Homo sapiens), Q99759;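 active = binding response more than 3 SD above or below the average of its plate-row segment, actives on both sides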;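 also: Alexa488 bead fluorescence after subtracting the streptavidin-only scavenger bead signal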
Target sequence (Q99759 whole entry, looked up): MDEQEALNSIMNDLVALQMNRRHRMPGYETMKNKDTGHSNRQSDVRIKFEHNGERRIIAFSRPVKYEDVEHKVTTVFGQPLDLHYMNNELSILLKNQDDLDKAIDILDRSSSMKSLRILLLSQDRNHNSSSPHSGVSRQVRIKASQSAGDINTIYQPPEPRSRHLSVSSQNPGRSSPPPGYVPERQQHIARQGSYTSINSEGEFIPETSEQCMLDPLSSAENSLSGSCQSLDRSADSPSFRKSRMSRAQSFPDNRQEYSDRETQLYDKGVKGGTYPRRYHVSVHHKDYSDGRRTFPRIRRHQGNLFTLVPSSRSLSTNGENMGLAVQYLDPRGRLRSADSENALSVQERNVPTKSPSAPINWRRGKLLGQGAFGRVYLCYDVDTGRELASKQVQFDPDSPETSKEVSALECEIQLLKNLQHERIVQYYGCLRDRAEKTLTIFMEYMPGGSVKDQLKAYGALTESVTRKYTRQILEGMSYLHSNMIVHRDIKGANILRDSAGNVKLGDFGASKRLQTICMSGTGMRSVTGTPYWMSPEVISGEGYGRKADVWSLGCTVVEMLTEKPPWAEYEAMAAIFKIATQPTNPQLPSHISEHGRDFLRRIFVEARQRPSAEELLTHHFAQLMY
Mot1-301 SUMO = yeast Mot1-301 growth rescue at high temperature, primary screen, SUMOylation pathway inhibitor project, S. cerevisiae, ATP luminescence, 38.5C | S. cerevisiae Mot1-301 growth rescue; percent above DMSO median, 100 means doubled | growth rescue, % at 18.8 µM | actives 1% (n = 320,000) | AID 2716, 2010;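 active = every valid replicate shows activation above 250% relative to neutral control wells; inactive = the rest, any valid replicate at or below 250%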;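 also: OY570 slx delta 5 strain wells were the positive control but not used for scaling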
CHT PAM = CHT positive allosteric modulators, primary screen, cell-based, membrane potential dye, choline EC20 | actives 0.49% (n = 310,000) | CHT-expressing cells; stronger effect = higher value; LV-AA mutant CHT in HEK293 cells | B-score at 10 µM | High affinity choline transporter 1 (Homo sapiens), Q9GZV3 | AID 488977, 2010;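 active = initial fluorescence not abnormally high and integrated response B-score, plate-corrected, over 3 SD above library mean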
MEKK2 mut-MEK5 = MEK5 binding signal on mutant MEKK2 PB1, primary screen, biochemical, multiplex bead flow cytometry, Alexa488-MEK5. Alexa488-MEK5 binding to MEKK2 mutant. actives 0.35% (n = 290,000). percent response, % at 10 µM. AID 1530, 2009; in the data active = percent response above about 24%, passing the limit was not always enough
MEKK2wt PB1 HTS = modulators of MEK5 binding to wildtype MEKK2, primary screen, biochemical, multiplex bead flow cytometry, Alexa488-MEK5 | Alexa488-MEK5 binding to MEKK2 WT; actives lie on both sides | actives 1.1% (n = 290,000) | binding response (% of control), % at 10 µM | Mitogen-activated protein kinase kinase kinase 2 (Homo sapiens), Q9Y2U5 | AID 1531, 2009; in the data active = binding response below about 67% or above about 130%
MEKK2wt confirm = modulators of MEK5 binding to wildtype MEKK2, confirmation, biochemical, single concentration, multiplex bead flow cytometry | shares compounds with MEKK3 PB1 HTS | AID 1892, 2009 | actives 2.4% (n = 5,900) | binding response (% of control), % at 10 µM | Alexa488-MEK5 binding to MEKK2 WT; actives lie on both sides; in the data active = binding response below about 16% or above about 210%; inactive = in between
MEKK2mut confirm = mutant MEKK2 PB1-MEK5 binding signal retest – biochemical, single concentration, multiplex bead flow cytometry, confirmation. shares compounds with MEKK3 PB1 HTS. Alexa488-MEK5 binding to MEKK2 mutant. percent response, % at 10 µM. actives 2% (n = 5,900); in the data active = percent response mostly above about 71%, no sharp cut-off; inactive = mostly below about 38%;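 also: higher means compound restores mutant binding toward wildtype level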
MEKK3-MEK5 inh = MEKK3 wild-type PB1 binding to MEK5, inhibitors, confirmation, biochemical, bead multiplex flow cytometry, single concentration, wildtype | Alexa488-MEK5 binding to MEKK3; stronger effect = lower value | shares compounds with MEKK3 PB1 HTS | actives 1.8% (n = 5,900) | binding response (% of control), % at 10 µM;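 active = binding response below 72% of control, or above a set upper limit, though filed actives all read lower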;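 also: 100% = DMSO only wells and 0% = binding blocked by excess unlabeled MEK5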
An asterisk follows results filed as active; i = inactive; · = no result shown; [ ] = remark or other dose. Rows were chosen to be rich in hits. Some 4.1% of all compounds tested hit in one or more screens of this group.

SMILES	CHT block	MEKK3 PB1 HTS	Mot1-301 SUMO	CHT PAM	MEKK2 mut-MEK5	MEKK2wt PB1 HTS	MEKK2wt confirm	MEKK2mut confirm	MEKK3-MEK5 inh
O=c1cc(N2CCC3(CC2)OCCO3)[nH]c(=O)n1-c1ccc(Br)cc1	·	51.0*[inhibitor]	·	·	2.0	102.0	97.0	-2.0	102.0
C=CCc1ccccc1OCC(O)CN1CCN(CCN2C(=O)c3cccc4cccc(c34)C2=O)CC1 (centres undefined)	i	111.0	-18.9	i	23.0	193.0*	155.0	17.0	105.0
Cc1nc2sccn2c(=O)c1CCN1CCC(=C(c2ccc(F)cc2)c2ccc(F)cc2)CC1	i	86.0	46.2	i	12.0	146.0*	136.0	20.0	107.0
O=C(NCCCN1CCOCC1)c1ccccc1	i	101.0	0.9	i	5.0	104.0	·	·	·
CCc1cc(=O)oc2cc(C)cc(OCC(=O)NCCCn3ccnc3)c12	i	96.0	11.9	i	-1.0	97.0	·	·	·
CCC1(CC)C(=O)C2=C3C1[C@H](C(=O)OC)CC(C(=O)OC)C[C@H]3[C@H]1C(=O)N(c3ccccc3)C(=O)[C@H]1[C@H]2C (some centres undefined)	i	57.0*[inhibitor]	12.7	i	-9.0	75.0	96.0	6.0	97.0
Cc1occc1-c1nnc(SCC(=O)Nc2ccc(F)cc2)n1Cc1ccccc1	i	2.0*[inhibitor]	-2.6	i	-21.0	2.0*[inhibitor]	96.0	-5.0	100.0
C=CC(C)(O)CCC=C(C)C (centres undefined)	i	·	-0.4	i	·	·	·	·	·
COc1ccc(COC(=O)c2ccc(C)c(S(=O)(=O)N3CCOCC3)c2)cc1F	i	·	11.5	i	·	·	·	·	·
CC(C)(CNS(=O)(=O)c1cccs1)N1CCOCC1	·	·	-11.9	·	·	·	·	·	·
Cc1ccc(N2CCN(C3=NC(=O)C(Cc4ccccc4)S3)CC2)cc1 (centres undefined)	i	101.0	152.0	i	-1.0	100.0	·	·	·
COc1ccccc1-c1nnc(SCC(=O)N2CCCC2)o1	i	104.0	58.2	i	1.0	106.0	·	·	·
CN(C)CCCN1c2ccccc2Sc2ccc(C(F)(F)F)cc21	i	112.0	14.0	i	13.0	154.0*	144.0	26.0	106.0
O=C(N/N=C/c1ccc([N+](=O)[O-])cc1)c1cccc(N2CCCC2=O)c1	i	105.0	-0.5	i	3.0	107.0	·	·	·
Cc1ccc(-c2nnc(Sc3nc4ccccc4o3)c3ccccc23)cc1	i	105.0	11.9	i	1.0	106.0	·	·	·
C=CCc1c(OC(C)=O)c2ccccc2n(C)c1=O	i	147.0*	-3.5	i	0.0	104.0	106.0	3.0	106.0
COCC(=O)N(C)c1nnc(-c2cnccn2)s1	i	0.0*[inhibitor]	-0.5	i	-27.0	-1.0*[inhibitor]	103.0	1.0	101.0
O=C1OC(/C(=C\Nc2cc(Cl)ccc2O)[N+](=O)[O-])c2ccccc21 (centres undefined)	i	38.0*[inhibitor]	22.4	i	-17.0	52.0	100.0	-1.0	103.0
CCN(CC)c1ccc(NC(=O)c2cccnc2)cc1	i	110.0	364.3	i	13.0	134.0*	96.0	-4.0	99.0
Nc1nonc1C(=O)NCCNCc1ccccc1OCc1ccc(F)cc1	i	107.0	83.7	i	17.0	153.0*	118.0	5.0	102.0
CC(C)CCNC(=O)CCc1nnc2n(CCCOC(C)C)c(=O)c3ccccc3n12	i	110.0	59.7	i	13.0	112.0	·	·	·
OC(COc1cccc2ccccc12)CN1CCCC1 (centres undefined)	i	103.0	-7.9	i	10.0	139.0*	133.0	15.0	103.0
CC(C)(C)c1ccc(CNC(=O)C2CCCN2C(=O)Nc2ccccc2)cc1 (centres undefined)	i	105.0	-18.0	i	4.0	108.0	·	·	·
OC1CCCN(Cc2ccc3ccc4cccc5ccc2c3c45)C1 (centres undefined)	i	109.0	-0.7	i	17.0	140.0*	119.0	8.0	102.0
COC(=O)C1(CC2CC(c3ccccc3)=NO2)CCN(C(=O)OC(C)(C)C)CC1 (centres undefined)	i	100.0	4.6	i	0.0	100.0	·	·	·
COc1cccc(/C=C2/NC(=O)NC2=O)c1OCC(=O)Nc1ccccc1	i	104.0	-14.1	i	-1.0	98.0	·	·	·
O=C(N/N=C/c1ccncc1)c1cc([N+](=O)[O-])cc([N+](=O)[O-])c1	i	101.0	88.8	i	0.0	103.0	·	·	·
CC(C)NC(=O)C(=O)NNC(=O)C12CC3CC(CC(C3)C1)C2	i	110.0	-16.1	i	24.0*	103.0	107.0	0.0	102.0
Oc1c(Br)cc(Cl)cc1C=Nc1ccc(N2CCOCC2)cc1	i	89.0	17.1	i	-18.0	54.0*[inhibitor]	83.0	-8.0	101.0
CCCCCCCCCCOC(=O)Cn1c(COc2ccccc2)[n+](C)c2ccccc21	i	113.0	150.3	i	61.0*	226.0*	230.0*	84.0*	114.0

Screens as filed in PubChem.
